Screening data: PubChem, Sanford-Burnham Center for Chemical Genomics
Compounds with a hit are over-represented: about 3% of the library has one in this group of screens.
SENP6 inh = SENP6 protease inhibition. Q9GZR1. Recombinant SENP6 catalytic domain, aminoluciferin luminescence. inhibition, % at 10 µM. actives 1.8% (n = 330,000);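 active = inhibition above about 50% at the single tested dose, limit read from the data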;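 also: plate controls were DMSO wells with enzyme for no effect and DMSO wells lacking enzyme for full effect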
SENP7 block = SENP7 protease inhibition | Q9BQF6 | recombinant SENP7, Z-RLRGG-aminoluciferin luminescence, 40 min | inhibition, % at 5 µM | actives 1.5% (n = 330,000) | AID 434973;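 active = inhibition above about 50% at the single test dose, limit read from the data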;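 also: plate controls were DMSO with enzyme for no effect and no enzyme buffer wells for full effect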
Target sequence (Q9BQF6 706-1050 limits assumed): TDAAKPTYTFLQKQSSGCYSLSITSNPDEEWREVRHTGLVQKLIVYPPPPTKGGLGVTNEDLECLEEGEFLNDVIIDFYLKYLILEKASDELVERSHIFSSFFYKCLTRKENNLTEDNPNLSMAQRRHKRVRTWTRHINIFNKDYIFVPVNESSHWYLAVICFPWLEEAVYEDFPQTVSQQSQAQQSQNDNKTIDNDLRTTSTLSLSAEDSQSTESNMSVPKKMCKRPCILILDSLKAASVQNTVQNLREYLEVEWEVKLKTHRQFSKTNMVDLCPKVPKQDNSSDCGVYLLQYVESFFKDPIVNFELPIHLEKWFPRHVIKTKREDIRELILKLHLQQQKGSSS
PPC-1+TRAIL kill = compounds killing PPC-1 cancer cells with TRAIL present (potentiator screen, no TRAIL-free arm) | PPC-1 cells + TRAIL, ATPLite viability luminescence | cell killing (% activity), % at 4 µM or 5 µM | actives 0.41% (n = 220,000) | AID 1443;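 active = cell killing above 50% in the first pass at 4 µM, then a duplicate retest at 5 µM averaging 50% or more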;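 also: plate controls were cells with TRAIL plus DMSO for no effect and medium-only wells lacking cells for full effect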
SENP8 block-1 = inhibitors of human SENP8 protease | inhibition, % at 10 µM | actives 1.2% (n = 330,000) | purified SENP8, Z-RLRGG-aminoluciferin cleavage, luminescence | Q96LD8; in the data active = inhibition above about 50%
C8 TRAIL sens = sensitizes caspase-8 expressing cells to TRAIL | actives 1% (n = 360,000) | NB7+C8 cells + TRAIL, ATPlite viability luminescence | inhibition (viability loss, TRAIL sensitization), % at 10 µM;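 active = compounds causing at least 50% loss of cell viability in the single-dose screen, relative to plate controls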
SENP8 block-2 = inhibitors of human SENP8 protease | Q96LD8 | recombinant SENP8, Nedd8 substrate fluorescence | inhibition, % at 20 µM | actives 0.64% (n = 360,000) | AID 602440; in the data active = inhibition mostly above about 40%, no sharp cut-off; inactive = mostly below about 27%
An asterisk follows results filed as active; i = inactive; . = no result given.

SMILES	SENP6 inh	SENP7 block	PPC-1+TRAIL kill	SENP8 block-1	C8 TRAIL sens	SENP8 block-2
O=C(NC1CCCCC1)c1cccc(NC(=O)c2ccccc2Cl)c1	.	.	.	.	-1.5	3.4
Cc1ccc(NS(=O)(=O)c2ccc(C)c(NC(=O)c3ccc(S(=O)(=O)N4CCCCCC4)cc3)c2)c(C)c1	.	.	.	.	-5.6	16.2
CCCCCN(C(=O)CSc1n[nH]c(-c2ccc(C)cc2)n1)c1c(N)n(CCCC)c(=O)[nH]c1=O	-14.1	-14.5	.	8.6	54.7*	-13.7
Cn1c(C(=O)N2CCN(c3ccc(Cl)cc3)CC2)cc2c(=O)[nH]c3ccccc3c21	0.0	4.9	-19.1	6.6	13.7	-57.0
Cc1ccc(NC(=O)COC(=O)c2ccc(CN3CCCC3=O)cc2)c(Cl)c1	-26.1	6.7	.	-7.3	-21.0	-15.6
O=C(O)CCN1C(=O)c2ccc(Oc3ccc([N+](=O)[O-])cc3)cc2C1=O	-13.3	-3.2	.	-1.5	-12.6	8.5
O=C(Nc1cccc(-n2cnnn2)c1)c1ccc(C(F)(F)F)cc1	10.7	1.2	.	-4.5	49.3*	16.1
COCC(C)n1c(C)cc(C(=O)COC(=O)c2cc(=O)[nH]c3ccccc23)c1C (configuration not stated)	10.6	-0.8	.	-15.5	47.9	-331.3
O=C1C(Cl)=C(NCCc2ccccc2)C(=O)c2ccccc21	.	.	.	.	7.9	-82.1
Cc1cccc(CC(=O)Nc2cc(C)c3c(=O)oc4ccccc4c3n2)c1	-6.8	5.9	14.6	7.5	52.1*	-19.8
CC1(Oc2ccccc2)CCN(Cc2csc3ccccc23)C1 (configuration not stated)	.	.	.	.	-3.2	18.1
O=C1C=C(N2CCCCC2)c2ccccc2C1=O	93.3*	54.6*	.	82.6*	93.8*	-432.0
CN(C)c1ccc(N=Nc2ccc3ncccc3c2)cc1	.	.	.	.	70.9*	35.1
Cc1ccc(C)c(NC(=S)c2ccc3ccccc3n2)c1	45.0	38.6	13.5	14.0	9.2	11.8
S=C1Cc2ccccc2N1	.	.	22.5	.	59.8*	44.6*
CC1=CC(=O)Nc2ncccc2O1	.	.	.	.	-1.3	i
O=c1c2ccccc2nc2c3ccccc3c(NCCN3CCOCC3)nn12	-6.9	2.0	42.0	2.4	.	.
CC(C)(C)c1ccc(-c2nc3[nH]c(=O)cc(NC(=O)c4ccco4)n3n2)cc1	22.5	7.8	.	-3.2	62.4*	-2.0
CCCCn1c(SCC(=O)Nc2nnc(CC)s2)nc2c1c(=O)n(C)c(=O)n2C	6.7	-4.3	19.1	-4.5	64.3*	16.3
O=[N+]([O-])c1c(Nc2cccc(O)c2)cc(Cl)c2nonc12	10.4	-0.7	.	0.8	59.0*	26.0
Cc1cc(NC(=O)C2CCCC2)nc2c1c(=O)oc1ccccc12	-11.4	-6.1	-12.0	5.8	70.6*	-32.1
Cn1cc([N+](=O)[O-])c(C(=O)Nc2nc(-c3ccc(Cl)cc3)cs2)n1	17.8	2.1	48.0	-3.9	93.7*	30.6
CC(C)(C)NC(=O)Nc1ccccc1C(N)=O	-0.2	-0.9	24.0	-6.2	-3.4	-33.3
Nc1nc2ncc(CNc3ccc(C(=O)N[C@@H](CCC(=O)O)C(=O)O)cc3)nc2c(=O)[nH]1	-2.8	-1.2	.	-1.6	6.9	-184.4
Fc1ccc(-c2nc(-c3cccs3)no2)cc1	94.8*	94.2*	-2.6	86.4*	1.5	14.7
SMILES	SENP6 inh	SENP7 block	PPC-1+TRAIL kill	SENP8 block-1	C8 TRAIL sens	SENP8 block-2
Cc1ccc(C)c(OCC(O)CN2CCN(CCN3C(=O)c4cccc5cccc(c45)C3=O)CC2)c1 (configuration not stated)	-0.2	-5.1	19.5	-5.3	-7.2	-1.8
Cc1ccc(-c2nn(Cc3ccccc3)cc2/C=C/C(=O)O)cc1	-12.2	-3.1	2.1	-6.3	3.6	17.9
COc1cccc(OC)c1C(=O)Nc1cccc(-c2nc3ccccc3[nH]2)c1	-0.6	-0.2	23.1	-1.6	18.6	-8.9
CC(C)CN1CCC(=O)N([C@H](COc2ccccc2)c2ccccc2)CC1	-4.9	-6.6	.	-7.9	3.9	12.1
O=C(Oc1c(CN2CCOCC2)cc(Cl)c2cccnc12)c1ccccc1F	-2.1	0.2	23.4	0.2	54.4*	18.8
O=C(O)CC(CC(=O)N1CCN(C(=O)c2ccco2)CC1)c1ccccc1 (configuration not stated)	2.3	-0.4	.	2.1	6.7	1.7
COCc1c(C(=O)OCC(=O)N2c3ccccc3CC2C)oc2ccccc12 (configuration not stated)	-19.3	8.3	3.4	1.7	-5.4	12.7
